Experimental data published in the supplement of paper PMC10849652.
About 8,800 targets were measured; listed, in parts, are those with a hit and a random draw of the rest. About 0.5% of all pairs of compound and target were hits.

Each target was assayed with C#Cc1cccc(Nc2ncnc3cc(OCCOC)c(OCCOC)cc23)c1 [erlotinib] (assay: log2 fold change, soluble protein after heating vs DMSO (PISA); higher = thermal stabilisation; K562 lysate, 10 uM; active = over 0.2 and 3.5 SD of the protein, either way, in both replicates (recomputed)).
Outline: (§1)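 Thermal stability, expressed as log-two fold change relative to solvent controls, is given from duplicates. Crude K562 extract in PBS pH 7.4 with 1 mM MgCl2, at 1 mg/mL protein, was treated with 10 μM compound for 30 min and heated in aliquots for 3 min across 48°C-58°C. After pooling, adjustment to 0.5% NP-40 at 4°C and centrifugation at 21,000xg for 90 min, supernatant protein was measured by TMTpro 16plex LC-MS/MS with channel sums equalised.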

Chain of UniProt Q9P281 (Q9P281 whole entry, looked up): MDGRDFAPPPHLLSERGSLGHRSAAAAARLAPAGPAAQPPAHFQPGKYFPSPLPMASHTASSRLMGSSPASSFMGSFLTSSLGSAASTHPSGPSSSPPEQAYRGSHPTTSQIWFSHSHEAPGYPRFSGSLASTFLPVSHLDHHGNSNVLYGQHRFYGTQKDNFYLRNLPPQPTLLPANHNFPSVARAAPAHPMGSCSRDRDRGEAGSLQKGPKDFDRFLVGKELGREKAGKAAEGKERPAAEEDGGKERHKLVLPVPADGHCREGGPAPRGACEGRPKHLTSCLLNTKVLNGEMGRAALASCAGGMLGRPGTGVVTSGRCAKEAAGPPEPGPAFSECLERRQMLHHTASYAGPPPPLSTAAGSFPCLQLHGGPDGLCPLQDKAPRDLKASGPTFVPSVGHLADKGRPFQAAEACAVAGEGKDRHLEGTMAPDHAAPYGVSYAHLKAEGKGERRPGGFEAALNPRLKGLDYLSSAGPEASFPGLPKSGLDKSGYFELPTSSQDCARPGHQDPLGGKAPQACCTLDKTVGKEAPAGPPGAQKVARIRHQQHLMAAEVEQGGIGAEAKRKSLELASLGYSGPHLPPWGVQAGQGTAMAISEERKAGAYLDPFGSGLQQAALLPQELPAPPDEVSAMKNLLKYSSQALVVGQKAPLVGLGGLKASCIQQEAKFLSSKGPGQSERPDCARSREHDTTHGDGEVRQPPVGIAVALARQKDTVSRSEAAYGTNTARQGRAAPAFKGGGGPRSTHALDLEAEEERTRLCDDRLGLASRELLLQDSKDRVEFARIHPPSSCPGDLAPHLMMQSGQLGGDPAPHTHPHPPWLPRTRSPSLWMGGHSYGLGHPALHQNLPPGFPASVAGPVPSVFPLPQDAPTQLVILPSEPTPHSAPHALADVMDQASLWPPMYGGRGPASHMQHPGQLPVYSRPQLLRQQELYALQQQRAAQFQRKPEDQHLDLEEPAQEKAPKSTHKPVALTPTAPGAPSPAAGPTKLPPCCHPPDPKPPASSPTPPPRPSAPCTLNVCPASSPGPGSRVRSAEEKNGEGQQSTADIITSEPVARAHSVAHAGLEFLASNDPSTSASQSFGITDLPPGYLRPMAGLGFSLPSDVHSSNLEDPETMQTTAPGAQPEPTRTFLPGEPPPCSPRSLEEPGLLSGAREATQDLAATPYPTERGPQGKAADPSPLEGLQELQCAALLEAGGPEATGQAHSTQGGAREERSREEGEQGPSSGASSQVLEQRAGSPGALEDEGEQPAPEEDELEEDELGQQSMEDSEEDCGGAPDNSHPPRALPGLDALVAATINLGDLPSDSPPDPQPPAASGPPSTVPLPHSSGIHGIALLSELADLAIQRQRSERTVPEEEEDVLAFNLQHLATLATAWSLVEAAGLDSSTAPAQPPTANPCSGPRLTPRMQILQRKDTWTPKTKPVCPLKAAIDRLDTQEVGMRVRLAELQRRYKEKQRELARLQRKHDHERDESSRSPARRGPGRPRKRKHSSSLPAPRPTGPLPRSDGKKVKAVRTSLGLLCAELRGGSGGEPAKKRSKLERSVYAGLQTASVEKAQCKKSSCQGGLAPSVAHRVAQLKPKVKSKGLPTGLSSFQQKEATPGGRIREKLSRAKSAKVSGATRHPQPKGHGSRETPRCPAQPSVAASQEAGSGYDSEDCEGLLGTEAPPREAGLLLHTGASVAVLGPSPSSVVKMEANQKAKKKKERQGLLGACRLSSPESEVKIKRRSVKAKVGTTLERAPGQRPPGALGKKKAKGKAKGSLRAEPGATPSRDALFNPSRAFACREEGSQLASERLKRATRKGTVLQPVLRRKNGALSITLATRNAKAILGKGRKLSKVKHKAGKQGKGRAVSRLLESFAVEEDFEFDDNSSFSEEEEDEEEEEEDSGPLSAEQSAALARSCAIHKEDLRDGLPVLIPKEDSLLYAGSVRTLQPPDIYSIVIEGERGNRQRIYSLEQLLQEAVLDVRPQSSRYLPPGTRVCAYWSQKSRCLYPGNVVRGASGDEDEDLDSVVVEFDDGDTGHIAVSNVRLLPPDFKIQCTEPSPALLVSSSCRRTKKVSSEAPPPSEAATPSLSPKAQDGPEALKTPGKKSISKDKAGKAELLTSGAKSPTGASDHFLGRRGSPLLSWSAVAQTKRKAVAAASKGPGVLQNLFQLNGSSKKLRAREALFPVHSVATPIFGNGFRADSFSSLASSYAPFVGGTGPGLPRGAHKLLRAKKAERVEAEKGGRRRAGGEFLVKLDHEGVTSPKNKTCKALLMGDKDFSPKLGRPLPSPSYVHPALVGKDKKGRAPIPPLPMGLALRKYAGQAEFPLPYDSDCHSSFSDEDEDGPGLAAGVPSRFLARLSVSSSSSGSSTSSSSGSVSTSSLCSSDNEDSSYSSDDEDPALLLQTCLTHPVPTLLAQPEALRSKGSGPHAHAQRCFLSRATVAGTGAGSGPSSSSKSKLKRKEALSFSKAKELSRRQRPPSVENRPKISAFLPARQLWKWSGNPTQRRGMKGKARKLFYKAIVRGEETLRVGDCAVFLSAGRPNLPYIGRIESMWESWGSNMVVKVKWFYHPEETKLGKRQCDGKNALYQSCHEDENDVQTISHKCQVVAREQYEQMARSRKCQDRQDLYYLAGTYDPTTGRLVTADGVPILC
Chain of UniProt O76039 (O76039 whole entry, looked up): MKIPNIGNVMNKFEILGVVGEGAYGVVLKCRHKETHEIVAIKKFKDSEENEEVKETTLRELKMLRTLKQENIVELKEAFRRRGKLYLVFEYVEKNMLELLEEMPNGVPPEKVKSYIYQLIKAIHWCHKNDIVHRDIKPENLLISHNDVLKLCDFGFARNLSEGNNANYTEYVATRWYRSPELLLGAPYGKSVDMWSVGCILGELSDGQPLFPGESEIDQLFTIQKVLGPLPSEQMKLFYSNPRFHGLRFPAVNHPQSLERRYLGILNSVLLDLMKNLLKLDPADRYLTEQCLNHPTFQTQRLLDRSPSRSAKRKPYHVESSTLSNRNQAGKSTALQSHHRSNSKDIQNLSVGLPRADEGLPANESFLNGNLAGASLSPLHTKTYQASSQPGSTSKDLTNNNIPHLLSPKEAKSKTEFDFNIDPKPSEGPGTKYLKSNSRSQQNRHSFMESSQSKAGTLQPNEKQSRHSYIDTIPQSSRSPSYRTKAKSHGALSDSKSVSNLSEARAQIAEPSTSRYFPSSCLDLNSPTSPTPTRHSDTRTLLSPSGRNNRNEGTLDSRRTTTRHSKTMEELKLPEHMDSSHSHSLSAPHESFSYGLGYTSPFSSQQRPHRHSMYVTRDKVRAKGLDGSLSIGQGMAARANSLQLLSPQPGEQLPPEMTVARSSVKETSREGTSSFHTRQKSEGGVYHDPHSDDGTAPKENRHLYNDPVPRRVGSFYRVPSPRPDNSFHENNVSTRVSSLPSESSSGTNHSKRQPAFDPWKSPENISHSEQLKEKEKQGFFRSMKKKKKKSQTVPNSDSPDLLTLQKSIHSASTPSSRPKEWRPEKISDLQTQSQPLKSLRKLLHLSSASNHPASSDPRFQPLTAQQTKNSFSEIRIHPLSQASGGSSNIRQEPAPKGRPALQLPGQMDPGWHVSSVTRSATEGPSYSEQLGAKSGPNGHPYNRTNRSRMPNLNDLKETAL
Chain of UniProt Q9UQ88 (Q9UQ88 whole entry, looked up): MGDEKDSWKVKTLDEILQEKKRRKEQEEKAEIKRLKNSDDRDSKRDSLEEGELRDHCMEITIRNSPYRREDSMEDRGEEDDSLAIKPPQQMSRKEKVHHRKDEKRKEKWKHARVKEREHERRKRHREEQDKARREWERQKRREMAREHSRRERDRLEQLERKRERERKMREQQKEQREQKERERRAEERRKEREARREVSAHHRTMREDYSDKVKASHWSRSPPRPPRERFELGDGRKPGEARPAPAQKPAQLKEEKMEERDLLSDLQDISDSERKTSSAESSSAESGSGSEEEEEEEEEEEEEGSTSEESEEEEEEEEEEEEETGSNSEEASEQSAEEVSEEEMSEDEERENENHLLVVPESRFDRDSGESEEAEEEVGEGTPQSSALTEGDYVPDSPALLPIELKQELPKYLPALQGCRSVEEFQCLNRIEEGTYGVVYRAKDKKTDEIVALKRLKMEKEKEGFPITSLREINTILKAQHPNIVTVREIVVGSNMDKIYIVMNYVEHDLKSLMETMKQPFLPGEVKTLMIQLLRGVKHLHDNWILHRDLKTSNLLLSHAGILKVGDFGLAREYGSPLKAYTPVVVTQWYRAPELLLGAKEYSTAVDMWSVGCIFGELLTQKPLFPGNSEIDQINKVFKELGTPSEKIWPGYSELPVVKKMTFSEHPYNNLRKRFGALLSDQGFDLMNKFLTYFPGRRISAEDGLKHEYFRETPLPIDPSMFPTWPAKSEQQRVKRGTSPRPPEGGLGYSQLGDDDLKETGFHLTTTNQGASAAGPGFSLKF
Chain of UniProt P0DMB2 (P0DMB2 whole entry, looked up): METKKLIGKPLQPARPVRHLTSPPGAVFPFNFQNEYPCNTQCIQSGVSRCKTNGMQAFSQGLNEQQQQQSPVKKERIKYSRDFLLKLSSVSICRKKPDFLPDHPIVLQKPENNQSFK
Chain of UniProt P55210 (P55210 whole entry, looked up): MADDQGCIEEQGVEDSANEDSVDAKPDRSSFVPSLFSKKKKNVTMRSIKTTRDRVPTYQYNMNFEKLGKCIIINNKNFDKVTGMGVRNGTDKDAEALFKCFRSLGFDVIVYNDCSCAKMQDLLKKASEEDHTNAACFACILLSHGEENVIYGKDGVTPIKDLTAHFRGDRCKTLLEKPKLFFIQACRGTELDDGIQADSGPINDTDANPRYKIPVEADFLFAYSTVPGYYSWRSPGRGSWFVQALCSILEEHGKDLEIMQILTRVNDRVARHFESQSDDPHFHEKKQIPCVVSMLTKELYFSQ
Chain of UniProt Q7Z7K6 (Q7Z7K6 whole entry, looked up): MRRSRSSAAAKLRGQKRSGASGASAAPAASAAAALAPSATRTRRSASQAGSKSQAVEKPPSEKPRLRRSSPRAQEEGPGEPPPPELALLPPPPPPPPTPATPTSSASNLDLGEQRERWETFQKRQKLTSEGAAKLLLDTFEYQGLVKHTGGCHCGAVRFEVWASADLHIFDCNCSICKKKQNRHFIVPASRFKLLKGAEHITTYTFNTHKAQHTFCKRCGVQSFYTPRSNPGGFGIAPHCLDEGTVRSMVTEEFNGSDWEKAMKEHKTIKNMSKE

log2 fold change, inactive:
CDK2 (UniProt P24941) -0.026
BAHCC1 (UniProt Q9P281) -0.047
CASP7 isoform 3 (UniProt P55210) 0.104
BRD2 isoform 2 (UniProt P25440) -0.039
C15orf39 (UniProt Q6ZRI6) -0.029
CHD9 (UniProt Q3L8U1) -0.046
CCND3 (UniProt P30281) -0.034
C9orf72 (UniProt Q96LT7) -0.043
C6orf120 (UniProt Q7Z4R8) 0.043
C8orf88 (UniProt P0DMB2) -0.006
CAPNS1 (UniProt K7ES78) 0.193
BICRA (UniProt Q9NZM4) 0.204
CDK11A (UniProt Q9UQ88) 0.053
CDC25A (UniProt P30304) 0.016
BUD13 (UniProt Q9BRD0) -0.04
CAD (UniProt H7BZB3) 0.126
BNIP3 (UniProt Q12983) -0.008
CEP57L1 (UniProt Q8IYX8) -0.064
CCDC130 (UniProt P13994) -0.045
CEP295 isoform 3 (UniProt Q9C0D2) -0.063
B3GALT6 (UniProt Q96L58) 0.074

What follows are targets tested with C/C(=N\NC(=O)C1=CC(=CC=C1)S(=O)(=O)N2CCOCC2)/C3=C(C=CC(=C3)Cl)O in the same assay as above.
Outline: as §1

log2 fold change, inactive:
CDK2 (UniProt P24941) -0.152
BAHCC1 (UniProt Q9P281) 0.026
CHD9 (UniProt Q3L8U1) 0.169
CEP128 (UniProt Q6ZU80) -0.069
CHCHD7 isoform 4 (UniProt Q9BUK0) -0.158
CAPNS1 (UniProt K7ES78) -0.23
CENPV (UniProt Q7Z7K6) -0.033
CAD (UniProt H7BZB3) -0.127
BRAF, A0A2R8Y8E0 -0.005
CDKL5 (UniProt O76039) -0.216
CANX (UniProt D6RHJ3) -0.321
